From PubChem BioAssay
A selection: hits, their analogues and other compounds. The true share with any hit is near 7.9%.
Marburg entry inh: Marburg virus entry inhibition; Marburg virus pseudotyped entry inhibition, cell reporter; Potency, µM (highest dose often 37.8 µM), usual class: inhibitors; 1.8% of 300,000 active; calls by dose curve; tested in HEK293 cells
HCMV antiviral: human cytomegalovirus inhibition | HFF cells, HCMV-luciferase reporter, 72 h; active compounds read low | activity change, negative = inhibition, % at 57.5 µM | 4.5% of 410,000 active; in the data active = activity change below about -60%; inconclusive = no clear call, values can overlap the other calls; inactive = above about -39%
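Human foreskin fibroblasts infected with luciferase-reporter HCMV at MOI 1 PFU/cell, compounds at two doses. Luciferase measured 72 h post infection; normalized to buffer-only basal and Salinomycin (10uM) controls.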
HCV inh: inhibitors of hepatitis C virus infection; Potency, µM (highest dose often 41.8 µM), most hits filed as inhibitors; Huh7.5.1 HCVcc-Cre infection, luciferase reporter, 44 h; 3.4% of 340,000 active; active = well fitted inhibition curve with a large enough effect; inconclusive = small, poorly fitted or top-dose-only effect, or another doubt; inactive = no such curve, though single readings can be large or run the other way
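After 44 h co-culture of compound, cells and HCVcc-Cre (~0.5 moi), substrate is added for 15 min at room temperature and luciferase measured over 15 sec. Cells were seeded at 1,000/well and pre-cultured 4 h.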
FMDV inh: antivirals against foot and mouth disease virus. 1.2% of 410,000 active. Potency, µM (highest dose often 57.9 µM), usual class: inhibitors. FMDV antiviral cell-based qHTS; calls by dose curve; tested in HEK293T cells; note: read-out not given here; nearly all actives have a fitted effect of over 45% in size
LASV entry inh: Lassa virus entry inhibition; Lassa virus pseudotype entry inhibition, cell reporter; Potency, µM (top dose mostly 37.9 µM), most hits filed as inhibitors; 1.2% of 300,000 active; AID 540256; calls by dose curve; tested in HEK293 cells; note: nearly all actives have a fitted effect of over 50% in size
Large screens that a line does not name were inactive; ! = not active in a repeat.

CC(=O)O[C@@H]1[C@@H](O)[C@@H](O)[C@H](Oc2c(-c3ccc(O)cc3)oc3c(CC=C(C)C)c(O)cc(O)c3c2=O)O[C@H]1C	FMDV inh inconclusive (no result: Marburg entry inh, HCMV antiviral, LASV entry inh)
Cc1ccccc1NC(=O)COc1coc(CN2CCN(c3ccccc3)CC2)cc1=O	HCV inh inconclusive, FMDV inh inconclusive
CCN(CC)S(=O)(=O)c1ccc(N2CCCCS2(=O)=O)cc1	LASV entry inh inconclusive (no result: Marburg entry inh, HCV inh)
CCn1nc(C(=O)OCc2c(C)noc2C)c2ccccc2c1=O	none
CC(=O)n1cc(N(C(=O)CCl)c2ccc(Cl)cc2)c2ccccc21	HCV inh 3.55µM, FMDV inh 11.2µM (no result: Marburg entry inh, HCMV antiviral, LASV entry inh)
CC(C)(C)c1cnnn1-c1cccc([N+](=O)[O-])c1	HCMV antiviral -66
CN(C)c1ccc(/C=N/NC(=S)NCc2ccco2)cc1	Marburg entry inh inconclusive, LASV entry inh 2.06µM
CCC(C)Sc1cccc(-c2nc3ccc(C)cn3c2NCc2ccccc2)c1 (configuration not stated)	FMDV inh 32µM! (no result: Marburg entry inh, LASV entry inh)
O=C(N/N=C/c1ccc(Cl)cc1Cl)c1ccc2nc[nH]c2c1	none (no result: Marburg entry inh, LASV entry inh)
COc1cc(CCC(=O)Nc2ccc(C)c(S(=O)(=O)N(C)C)c2)cc(OC)c1OC	Marburg entry inh inconclusive, HCV inh inconclusive, FMDV inh 28µM, LASV entry inh inconclusive
COc1ccc(-c2nn(-c3ccccc3)cc2C(=O)NCC(c2cccs2)N2CCOCC2)cc1 (configuration not stated)	Marburg entry inh inconclusive, HCV inh inconclusive
CCOC(=O)[C@]12Cc3ccccc3[C@H]1N(C(C)C)C(=O)c1cc(OC)ccc12	HCMV antiviral -97, FMDV inh 28µM (no result: Marburg entry inh, HCV inh, LASV entry inh)
CN1CCN(c2ccc(NC(=O)c3sc4ccccc4c3Cl)cc2)CC1	Marburg entry inh inconclusive, HCMV antiviral inconclusive, HCV inh inconclusive, LASV entry inh inconclusive
Fc1ccc2[nH]c3c(Cl)ncnc3c2c1	none (no result: Marburg entry inh, LASV entry inh)
CC(C)=CCN1C(=O)[C@]2(O[C@H](COc3ccccc3)CC3=CCCC32)c2c(Br)cccc21 (some centres not stated)	none (no result: HCMV antiviral, HCV inh, FMDV inh, LASV entry inh)
O=C(NCC1(N2CCOCC2)CCCC1)c1cnn(-c2nccc(-c3ccco3)n2)c1C1CC1	none (no result: Marburg entry inh, HCMV antiviral, HCV inh, LASV entry inh)
Cc1ccc(-c2csc(Nc3ccc(S(N)(=O)=O)cc3)n2)o1	FMDV inh inconclusive
O=S(=O)(c1ccc(F)cc1)N1CCC(Oc2cccc(C(F)(F)F)c2)CC1	FMDV inh inconclusive (no result: HCV inh)
COc1ccc(-c2cc(C)no2)cc1S(=O)(=O)NCc1ccc(OC(C)C)cc1	none (no result: Marburg entry inh)
CC(=O)N(CCC(Cc1ccccc1)c1ccc2c(c1)OCO2)Cc1ccc(Cl)cc1 (configuration not stated)	Marburg entry inh inconclusive, HCV inh 11µM, FMDV inh inconclusive, LASV entry inh inconclusive
CC(=O)c1cccc(Nc2nc(-c3sc(N)nc3C)cs2)c1	HCV inh inconclusive, FMDV inh inconclusive, LASV entry inh inconclusive
COc1ccc(-c2[nH]c(-c3cccc(OC)c3)nc2SCC(=O)NCc2ccco2)cc1	HCV inh 11.2µM (no result: LASV entry inh)
CCOC(=O)c1ccc(NC(=O)CSc2nc3ccccc3c(=O)n2CCNC(C)=O)cc1	none (no result: Marburg entry inh, HCV inh)
C=CCc1cccc(/C=N/NC(=O)C(=O)Nc2ccc(C)cc2)c1O	none
COc1cccc(NS(=O)(=O)c2ccc3c(c2)n(C)c(=O)n3C)c1	Marburg entry inh inconclusive (no result: HCV inh)
O=C(c1ccco1)N(Cc1cc2cc3c(cc2nc1N1CCOCC1)CCC3)CC1CCCO1 (configuration not stated)	none (no result: Marburg entry inh, HCMV antiviral, HCV inh, LASV entry inh)
O=C(NCc1ccccc1F)C1CCN(c2nn3cc(-c4ccc(F)cc4)nc3s2)CC1	LASV entry inh inconclusive (no result: Marburg entry inh, HCV inh)
COc1ccc(-n2c(/C=C3\C(=O)N(C)c4ccccc43)nc3ccccc3c2=O)cc1	FMDV inh inconclusive, LASV entry inh inconclusive
Cc1nc(Nc2ccc(S(N)(=O)=O)cc2)sc1C(=O)Nc1ccccc1	HCMV antiviral -69, HCV inh inconclusive, FMDV inh inconclusive, LASV entry inh inconclusive
O=C1NCCOC(=O)[C@@H](Cc2ccc(F)cc2)CC/C=C/C[C@H]1CC(=O)N(CCO)Cc1ccccc1	HCV inh 11.2µM, FMDV inh inconclusive (no result: Marburg entry inh, LASV entry inh)
CCOC(=O)c1nn(-c2ccc(C)c(C)c2)c(=O)c2c(N)scc12	HCV inh 6.3µM
C#C[C@]1(O)CC[C@H]2[C@@H]3CCC4=Cc5oncc5C[C@]4(C)[C@H]3CC[C@@]21C	FMDV inh 39.8µM (no result: Marburg entry inh, LASV entry inh)
CC1=C(C(=O)Nc2ccc(C)cc2)C(c2ccco2)NC(=O)N1 (configuration not stated)	none
O=C(CCN1N=C(c2ccccc2)CCC1=O)NC1CCCC1	none (no result: Marburg entry inh, LASV entry inh)
CC(=O)c1ccc(N/C=C/C(=O)c2ccc(Br)cc2)cc1	none (no result: Marburg entry inh, LASV entry inh)
COc1ccccc1-c1nc(SCC(=O)NCc2ccccc2)c2c(=O)n(C)c(=O)n(C)c2n1	none (no result: Marburg entry inh, HCV inh)
C/C(=C\C(=O)c1ccccc1)Nc1ccc2c(c1)OCO2	HCV inh 3.2µM
CCOC(=O)c1ccccc1OC(=O)CS(=O)c1ccccc1[N+](=O)[O-] (configuration not stated)	none
CCOC(=O)N1CCC(NC(=O)c2ccc3c(c2)N(Cc2ccc(Cl)cc2)C(=O)c2ccccc2S3=O)CC1 (configuration not stated)	Marburg entry inh inconclusive, HCMV antiviral -82.0 (no result: HCV inh)
CCOC(=O)C1CCCN(C(=O)CCCn2nnnc2CN2CCOCC2)C1 (configuration not stated)	none (no result: Marburg entry inh, LASV entry inh)
O=C(CCl)Nc1ccc2c(c1)OCO2	Marburg entry inh inconclusive, HCMV antiviral -61, HCV inh inconclusive, FMDV inh inconclusive, LASV entry inh inconclusive
COc1ccc(C)cc1NC(=S)NC(C)c1ccc(OC)c(OC)c1 (configuration not stated)	HCMV antiviral inconclusive, HCV inh 11µM (no result: Marburg entry inh, LASV entry inh)
CCN(CC)c1ccc(/C=N/NC(=O)c2cnccn2)cc1	Marburg entry inh inconclusive, HCMV antiviral inconclusive, LASV entry inh inconclusive
COc1cccc(/C=C/c2ccc3cccc(O)c3n2)c1	Marburg entry inh inconclusive, HCMV antiviral -94.5, HCV inh inconclusive, LASV entry inh inconclusive
COc1ccc(C(=O)C2CCCN(Cc3cccn3-c3ccccn3)C2)cc1F (configuration not stated)	Marburg entry inh inconclusive, LASV entry inh inconclusive
O=C(COc1ccc2c(-c3ccccc3)cc(=O)oc2c1)N[C@H](Cc1c[nH]c2ccccc12)C(=O)O	HCV inh inconclusive (no result: Marburg entry inh, LASV entry inh)
CCc1ccc(N2C(=O)C3C4C=CC(CC4)C3C2=O)cc1 (configuration not stated)	none (no result: Marburg entry inh, LASV entry inh)
COc1ccc(/C=C/c2ccc3cccc(O)c3n2)cc1Br	HCV inh inconclusive (no result: Marburg entry inh, LASV entry inh)
COc1cc(C(=O)Oc2cccc(Nc3ncnc4ccccc34)c2)cc(OC)c1OC	Marburg entry inh inconclusive, HCMV antiviral -70, HCV inh 25µM, LASV entry inh inconclusive (no result: FMDV inh)
Cc1ccnc(N2C(=O)c3cccc4c([N+](=O)[O-])ccc(c34)C2=O)c1	Marburg entry inh 20.6µM, HCV inh 11.2µM, FMDV inh inconclusive, LASV entry inh inconclusive
C#C[C@]1(O)CC[C@H]2[C@H]3CCC4=Cc5oncc5C[C@]4(C)[C@@H]3CC[C@]21C	Marburg entry inh 20.6µM (no result: HCMV antiviral, HCV inh, LASV entry inh)
Cc1cc2c(n1-c1ccc(C(=O)NCC(C)c3ccccc3)cc1)CCCC2 (configuration not stated)	HCMV antiviral -61.0 (no result: Marburg entry inh, HCV inh)
O=C1NC(=O)[C@H](c2cn(-c3ccccc3)nc2-c2ccc(F)cc2)N1	none (no result: HCMV antiviral, HCV inh, FMDV inh, LASV entry inh)
Cc1ccnc(NC(c2cccnc2)c2ccc3cccnc3c2O)c1 (configuration not stated)	Marburg entry inh 8.91µM, HCV inh 3.98µM, LASV entry inh inconclusive
O=C1C2C3C=CC(C3)C2C(=O)N1c1ccc(Cc2ccncc2)cc1 (configuration not stated)	Marburg entry inh inconclusive, HCMV antiviral -67
CCc1ccc(N(CC(=O)Nc2ccc(NC(C)=O)cc2)S(=O)(=O)c2ccccc2)cc1	HCMV antiviral -61.1, LASV entry inh inconclusive
COc1cc([N+](=O)[O-])cc(/C=C2/SC(=S)N(Cc3ccccc3)C2=O)c1O	HCMV antiviral -87.6, FMDV inh inconclusive (no result: Marburg entry inh, LASV entry inh)
